Results reported in ChEMBL document CHEMBL3988442, “University of Dundee, Small-Polar-MMV Screening Library” (2021).
In all, about 48,000 compounds went through this assay and about 13,000 (27%) showed an effect of 50% or more. The list shows a part of the results.

test system: Wolbachia pipientis; experiment: Anti-Wolbachia Cell-Based Screen; assay type: functional; set-up: scale not given: in the data most compounds retested in dose-response had high values; conditions: 5 µM

Compound	Percent Effect
CCNC(=O)CCC(=O)NC(Cc1ccccc1)c1sccc1C (stereo unspecified)	-7.516%
CCOC(=O)c1sc(NC(=O)C(C)C)c(C#N)c1C	157.4%
COCC(C)NC(=O)CN1CCC2(CC1)OCCO2 (stereo unspecified)	-2.993%
O=C(CCCc1ccccn1)N1CCC(n2cccc2)CC1	17.05%
O=C(c1cccc2c1OCCO2)N1CCCCC1Cn1cccn1 (stereo unspecified)	4.366%
N#Cc1ccccc1OCCN1CCCCC1C(=O)N1CCOCC1 (stereo unspecified)	9.052%
CS(=O)(=O)NCc1cc(=O)n2c(n1)CN(Cc1ccco1)CCC2.O=C(O)C(F)(F)F	-0.8444%
CCN(CC)CCNC(=O)c1ccc(Cl)c(NS(C)(=O)=O)c1	-1.52%
O=S1(=O)c2cnccc2OC(COc2ccccc2)CN1CC1CC1 (stereo unspecified)	96.1%
Cc1ccc(NC2CCN(C(=O)CCc3ccsc3)CC2)nn1	107.5%
CN(CC(=O)Nc1ccccc1)C(=O)CN(C)c1ccc(Cl)cn1	-3.187%
CCc1cc(N2CCC(NC(=O)CCC3CCCO3)CC2)ncn1 (stereo unspecified)	-4.201%
CN(C)C(=O)c1ccccc1NCCCOc1cccc(C#N)c1	-15.07%
CCc1nnc2n1CCN(C(=O)c1cnn(C)c1C1CC1)C2	0.7265%
Cn1ccnc1CN1CCN(CC(O)c2cc(F)ccc2F)CC1 (stereo unspecified)	92.89%
CNc1ncc(C(=O)N2CCCC(Cc3ccccc3OC)C2)s1 (stereo unspecified)	-5.807%
CSc1ccc(C(=O)C2CCCN(C(=O)CCn3cnnn3)C2)cc1 (stereo unspecified)	95.72%
CCn1cc(CN(C)S(=O)(=O)c2cnn(CC)c2C)c(C)n1	-1.191%
COc1ccc(C(=O)N2C[C@@H](C(=O)O)[C@H](c3ccccc3)C2)c(C)c1	-5.118%
CCC(=O)N1CCC(c2nc3ccc(NC(C)C)cn3n2)CC1	-7.587%
NCC(=O)N1CCC(c2cncc(Oc3cccnc3)n2)CC1	115.4%
O=C(NCCNc1cnccn1)N1CCCC1	0.5946%

Compound	Percent Effect
CCCn1cnnc1CNC1CSCCSC1	10.77%
CNC(=O)c1cccc(CN2CCC(N(C)Cc3noc(C)n3)C2)c1 (stereo unspecified)	9.379%
Cc1nn(C)c2nc(-c3ccccn3)nc(NCCC3CCCN3C)c12 (stereo unspecified)	-7.173%
CNc1cc(CNC(=O)c2ccncc2)nc(-c2ccncc2)n1	109.4%
Cc1ccccc1OCC(O)CN1CCC(Cn2cccn2)CC1 (stereo unspecified)	111.1%
CN(CCO)Cc1nnc(C2CCN(C(=O)C3CCOCC3)CC2)n1C	-7.962%
O=C(N1CCC(Oc2ccncc2)C1)C1(c2ccc(F)cc2)CC1 (stereo unspecified)	-3.796%
COc1cc(N2CCC3(CC2)CN(S(C)(=O)=O)c2ccccc23)ncn1	110.7%
Cc1cnn(C2CCCN(C(=O)c3sccc3-n3cnnn3)C2)c1 (stereo unspecified)	-13.25%
CC(=O)N1CCc2ccc(S(=O)(=O)N3CCCCC3C)cc21 (stereo unspecified)	-39.69%
CCNC(=O)Nc1c(C)cnn1Cc1cc(F)ccc1F	-3.451%
NC(=O)c1ccc(N2CCCCC2)c(NC(=O)c2ccc(F)cc2Cl)c1	-3.289%
CC(=O)NC[C@@]1(COc2cnccn2)C[C@@H](O)[C@@H](O)C1.Cl	-2.09%
COc1ccc(N2CCC(N(C)C(C)C(=O)N(C)C)CC2)cc1 (stereo unspecified)	7.179%
COCCN1C(=O)CC[C@]12CC[C@@H](NCc1cccnc1OC)CC2.O=C(O)C(F)(F)F.O=C(O)C(F)(F)F	-1.329%
CC(C)CN1CCC(C(=O)NCCNC(=O)c2ccco2)CC1	-4.338%
c1csc(-c2nc(CN3CCN(c4cnccn4)CC3)co2)c1	-1.577%
Cc1cccc(-c2noc([C@@H]3C[C@@H](O)CN3C3CCOCC3)n2)c1	-7.928%
O=C(N1CCCC1)N1CCC2(CC(=O)N(c3ccc4c(c3)OCO4)C2)C1 (stereo unspecified)	-19.45%
CCn1ncc2c1CCCC2NCC1=Cc2ccccc2OC1 (stereo unspecified)	-5.815%
O=C(c1cccc(Cn2ccnc2)c1)N1CCCC(n2ccnc2)C1 (stereo unspecified)	0.5166%
Cc1nc(C)c(CC(=O)Nc2ncc(C)s2)c(=O)[nH]1	-6.358%

Compound	Percent Effect
Cc1cccc(CNCC2COC3(CCCC3)O2)c1C (stereo unspecified)	-2.633%
Cn1cc(CNC2CCOCC2)c(-c2cc3ccccc3o2)n1	2.257%
CC(C)=CCCC1(C)C=Cc2c(cc(C)n(CCC(=O)O)c2=O)O1 (stereo unspecified)	110.1%
COc1ccc2c(c1)C(NCCc1c(C)noc1C)CCCO2 (stereo unspecified)	-2.374%
O[C@H]1[C@H](n2cc(-c3ccccn3)nn2)c2ccccc2C12CCNCC2	-37%
CC(C)CCN(C(=O)c1cc2c([nH]c1=O)CCCC2=O)C1CC1	-4.935%
Cc1cc(C2CCCN2Cc2nnc(-c3ccco3)o2)on1 (stereo unspecified)	10.62%
O=C1CCCc2[nH]c(=O)c(C(=O)N(CC3CCCCC3)C3CC3)cc21	-8.56%
COCCN1C[C@H]2CC[C@@H]1CN(C(=O)c1ccc(Cl)cc1)C2	3.109%
O=S1(=O)CCC(n2nc(COc3ccccc3)nc2-c2cnccn2)C1 (stereo unspecified)	-50.17%
COc1ccc(CNc2nc(C3CC3)no2)cc1OC	-4.91%
CCCS(=O)(=O)N1CC(=O)N(CCCc2ccccc2)CC(O)C1 (stereo unspecified)	106.2%
O=c1[nH]c(NC2CCCC2)nc2nccc(-c3cccs3)c12	-0.1995%
CCc1noc(CN2CCCC(Cn3nc(C)nc3C)C2)n1 (stereo unspecified)	134.9%
O=C(c1ccccn1)N1C[C@@H]2CC[C@H](C1)N(C(=O)CCC1CCCC1)C2	-23.02%
Cn1nc(CNC(=O)C2CCCCC2)cc1C1CC1	119.6%
Cc1cccc(OC2CCN(c3nc(N)nc4[nH]cnc34)CC2)c1	-26.6%
Nc1cc(O)nc(CCNC(=O)CC[C@@H]2CCCN3CCCC[C@H]23)n1	-22.38%
Cc1c[nH]c(CN2CCCCC2CCn2cccn2)c(C)c1=O (stereo unspecified)	21.06%
O=C(O)C(F)(F)F.O=C([C@@H]1COC[C@H]2CN(C3CCCC3)C[C@H]21)N1CCCCO1	2.547%
CCN(Cc1cccc(F)c1)Cc1nc2c(cnn2C)c(=O)[nH]1	117.6%
CCc1noc(CC)c1CNC(=O)Nc1cccc([S+](C)[O-])c1 (stereo unspecified)	-9.563%

Compound	Percent Effect
COc1c(C(=O)N2CCC(CSc3ccccc3)C2)c(C)nn1C (stereo unspecified)	13.6%
CC(Oc1ccccc1C(F)(F)F)C(=O)NCCC(=O)N(C)C (stereo unspecified)	4.179%
CCCn1nnnc1CN(c1ccc(C)cc1)C(C)C	3.327%
CC1(C)[C@H](Cc2cc(CN3CCOCC3)on2)C[C@@H]1NC(=O)C1CCC1	3.49%
Cc1ccc(N2CC[C@H]3O[C@H](C(=O)N4CCCCO4)CC[C@H]32)nn1.O=C(O)C(F)(F)F	105.7%
CCn1ncnc1C(C)NC(=O)C1CCN(C(=O)COC)CC1 (stereo unspecified)	0.6867%
CCCc1nc(Cn2c(=O)n(C)c3ccccc32)no1	-1.157%
Cc1cc(C(=O)N2CCCS2(=O)=O)c(C)o1	122.2%
Fc1ccc(CNCC2Cn3nncc3CO2)cc1.O=C(O)C(F)(F)F (stereo unspecified)	10.26%
CC(=O)N[C@@H]1CN(Cc2ccccc2C(=O)O)C[C@H]1C(C)C	-2.27%
CN(C)Cc1cnc(C2CCN(C(=O)c3cccc(Cl)c3)C2)[nH]1 (stereo unspecified)	128.9%
Cc1cc(S(C)(=O)=O)c(C)c(S(=O)(=O)NCC2CCCO2)c1 (stereo unspecified)	-7.327%
Cc1ccc(CN2CCOC3(CCN(C(=O)N4CCCC4)CC3)C2)cc1.O=C(O)C(F)(F)F	-8.825%
COc1nccnc1-c1cc(NC2CCNCC2)nc2[nH]ccc12	-9.475%
Fc1ccc(CN2CCCC(c3nnc(-c4cnccn4)o3)C2)cc1F (stereo unspecified)	-0.1636%
COc1cccc2c1N(Cc1noc(C(C)(C)C)n1)CCC2	5.292%
Cc1nc(CN2CCCC(NCc3nc4ccccc4s3)C2)no1 (stereo unspecified)	116.1%
CCS(=O)(=O)N1CCC(OC)c2ccccc2N(CC(=O)NC)C(=O)C1 (stereo unspecified)	115.1%
N#CCCN(CC1CC1)S(=O)(=O)c1cccc(Cl)c1	-14.4%
CN(C)S(=O)(=O)N1CCCC1CC(=O)c1cccs1 (stereo unspecified)	-13.45%
Cc1nnc(N2CCC(NS(C)(=O)=O)CC2)c(C#N)c1C	4.066%
Cc1cc(SCC(=O)O)nc2nn(CC(F)F)c(C)c12	120.4%

Compound	Percent Effect
N#Cc1c(C2CCOC2)cc(-c2ccc(N3CCCCC3)cc2)nc1N (stereo unspecified)	2.752%
Cc1ccc(C#N)c(N2CCC(c3nccn3Cc3cscn3)CC2)n1	-1.954%
Cc1ccc(-c2nnc(CN3CCOCC(CO)C3)o2)n1C (stereo unspecified)	-20.97%
Cc1cnn(CCNCc2ccc(F)cc2Cl)c1	-9.942%
Cc1nnc([C@H]2C[C@H]3OCC[C@H]3N(S(=O)(=O)CC(C)C)C2)o1	-13.43%
O=S(=O)(Cc1ccccc1F)Cc1nnnn1C1CC1	106.9%
CC1CCN(C(=O)Cn2cc(I)cn2)CC1	2.364%
CC(=O)c1cccc(OCCCC(=O)NC(C#N)CC(C)C)c1 (stereo unspecified)	-6.212%
COCC(O)CNC(=O)c1cnc(-c2ccccc2)nc1O (stereo unspecified)	-15.86%
O=C(c1ccc(-c2cccs2)cc1F)N1CCN(CCO)CC1	-12.79%
Cc1ccc(N2CC[C@H]3OCC[C@@]3(C(=O)N3CCCO3)C2)nn1	93.84%
Cc1nc(C)c(COc2ccc(N(C)S(C)(=O)=O)cc2)s1	-26.99%
Cc1ccc(C(=O)N2CCC3(CC2)CC(NC(=O)C(C)C)CO3)cc1 (stereo unspecified)	-11.34%
CN1C[C@@H](NC(=O)C(C)(C)C)C[C@H]1C(=O)NCc1ncc[nH]1	-5.014%
O=C(c1ccc(-n2ccnc2)nc1)N1CCCC(n2cccn2)C1 (stereo unspecified)	-14.33%
CC(C)CNC(=O)N1CCC2(CC1)OC(C(N)=O)Cn1ccnc12.O=C(O)C(F)(F)F (stereo unspecified)	99.99%
Cc1nc(C)c(S(=O)(=O)NC(=O)c2cccs2)s1	102.2%
O=C(O)C(F)(F)F.O=S(=O)(c1cccc(F)c1)N1CC[C@H]2[C@H]1CCN2c1ncccn1	-6.82%
